# An excerpt weighted towards active compounds, which were near 6.4% of everything screened.
# RORgamma inh: qHTS for inhibitors of ROR gamma transcriptional activity; Nuclear receptor ROR-gamma (Mus musculus), P51450; Drosophila S2 Gal4-RORgamma UAS-luciferase reporter, 20 h; Potency, µM (series often up to 53.6 µM), for the others: at the top dose activity change, negative = inhibition, most hits filed as inhibitors; 310,000 tested, 5.4% active; AID 2551, 2010; note: nearly all actives have a fitted effect of over 60% in size
# Target sequence (P51450 whole entry, looked up, the tested form may be a part): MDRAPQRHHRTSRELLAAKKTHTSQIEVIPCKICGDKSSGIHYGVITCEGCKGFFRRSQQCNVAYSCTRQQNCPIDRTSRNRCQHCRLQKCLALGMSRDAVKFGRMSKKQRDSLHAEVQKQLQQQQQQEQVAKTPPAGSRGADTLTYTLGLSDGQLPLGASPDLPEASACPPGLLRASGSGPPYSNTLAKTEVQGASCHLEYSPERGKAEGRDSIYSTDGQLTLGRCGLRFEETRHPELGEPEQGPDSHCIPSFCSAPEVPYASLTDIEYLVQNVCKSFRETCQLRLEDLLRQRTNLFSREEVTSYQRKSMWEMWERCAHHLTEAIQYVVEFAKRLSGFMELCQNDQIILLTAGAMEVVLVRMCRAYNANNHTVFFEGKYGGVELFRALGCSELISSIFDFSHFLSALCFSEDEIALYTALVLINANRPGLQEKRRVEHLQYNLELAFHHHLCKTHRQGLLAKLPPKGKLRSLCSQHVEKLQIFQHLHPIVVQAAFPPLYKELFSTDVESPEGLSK
#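 Using a luciferase readout, inhibitors were identified by reduced reporter activity in Drosophila cells coexpressing a copper-inducible Gal4–ROR gamma fusion and UAS-driven Photinus luciferase, incubated 20 hr after 700 uM copper sulfate.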
# Luc counter: Counterscreen for Luciferase (Kinase-Glo TM) Inhibition. Potency, µM (series often up to 38.3 µM), inactives show at the top dose activity change, negative = inhibition, hits mostly inhibitors. Kinase-Glo luciferase, ATP luminescence, 8 min. 200,000 tested, 0.28% active; note: nearly all actives have a fitted effect of over 60% in size
#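 Substrate mix (final 50 mM imidazole pH 7.2, 50 mM KCl, 7 mM MgCl2, 10 uM ATP, 0.01% Tween 20, 0.05% BSA) plus pin-tool compound, then Kinase-Glo detection mix; 8 min ambient, luminescence read.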
# VP16 counter: VP16 counterscreen qHTS for inhibitors of ROR gamma transcriptional activity; 310,000 tested, 3.5% active; Drosophila S2 Gal4-VP16 UAS-luciferase, luminescence, 20 h; Potency, µM (series often up to 53.6 µM), for the others: at the top dose activity, negative = inhibition, most hits filed as inhibitors;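 note: Gal4-VP16 expression switched on by copper sulfate through the metallothionein promoter; nearly all actives have a fitted effect of over 50% in size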
# Starred values were filed as active, the others as inactive; ? = inconclusive; nt = not tested or not shown; [ ] = remark or other dose. Calls come from the whole dose curve; as a rule, active = well fitted curve in the direction sought with a large enough effect; inconclusive = small, poorly fitted or top-dose-only effect, or another doubt; inactive = no such curve, though single readings can be large; an effect the other way counts as inactive or inconclusive. % is set by controls: 0 for no effect and ±100 for the full control effect; potency is the fitted concentration of half-maximal effect.
SMILES,RORgamma inh,Luc counter,VP16 counter
COc1ccc2nc(NNC(=O)C3COc4ccccc4O3)sc2c1 (stereo unspecified),2.82µM*,-1.8%,?
C(=N\Nc1ccccn1)/c1ccc2c(c1)OCCO2,12.6µM*,-13.6%,?
COC(=O)c1cn(C(=O)c2cc(Br)ccc2Cl)c2ccccc12,11.0%,nt,-7.2%
COc1ccc(CCN(C)C(=S)Nc2ccc(SC(F)F)cc2)cc1OC,20µM*,nt,?
CCC(C)c1ccc(NC(=S)NCc2cccs2)cc1 (stereo unspecified),7.08µM*,-2.2%,11.2µM*
COCCN1CCN(Cc2nc(C3(c4ccc(C)cc4)CCCC3)no2)CC1,-13.3%,nt,5.8%
COc1ccc(NC(=O)c2cc(CC(C)C)nc3ccccc23)cc1,?,nt,26.3%
O=C(Oc1ccc(Br)cc1C(=S)N1CCCC1)c1ccccc1F,-0.9%,-1.1%,-3.7%
CCN1CCN(CC(=O)Nc2ccc(Cl)c(S(=O)(=O)N(C)C)c2)CC1,?,3.9%,?
Cc1cccc(-n2c(-c3ccco3)n[nH]c2=S)c1,11.2µM*,-1.5%,?
COc1cc2c(cc1OC)CN(c1nc(CN3CCOCC3)nc3sc4c(c13)CCCC4)CC2,14.1µM*,-2.4%,?
O=C(/C=C/c1c(Cl)cccc1Cl)N1CCOCC1,-18.4%[1.91 µM],nt,10.1%
COc1cc2c3nnc(-c4ccc(F)cc4)c-3cn(Cc3ccc(C)cc3)c2cc1OC,5.01µM*,1.5%,3.98µM*
O=C1ON=C(c2cccc([N+](=O)[O-])c2)/C1=C/c1ccc(O)cc1,3.2%,-0.2%,-2.2%
COC(=O)c1ccccc1NC(=O)CSc1nc(C)cc(C)n1,-5.4%,0.4%,1.3%
O=C(CCc1nnc(CCc2ccccc2)o1)N1CCCC1c1nccs1 (stereo unspecified),8.5%,2.7%,-4.5%
COc1ccc(CCNC(=S)Nc2cccc(C)c2C)cc1,3.98µM*,-0.2%,7.94µM*
COc1ccc(NC(=S)Nc2ccccn2)cc1,2.82µM*,nt,7.08µM*
Cc1cccc(NC(=O)NNC(=O)c2ccc3ccccc3c2O)c1,2.2%,nt,-4.0%
O=C(O)C[C@H](NC(=O)CP(=O)(O)O)C(=O)O.[NH-][C@@H]1CCCC[C@@H]1[NH-].[Pt],nt,-3.9%[7.66 µM],nt
CCN(CC)CCCCNC(=O)c1ccc(Cc2nc3ccccc3[nH]2)cc1,nt,-4.5%,nt
O=C(NCc1ccco1)c1ccccc1NS(=O)(=O)c1ccc(Cl)s1,37.2%,-4.2%,2.7%
COc1ccc2c(c1)C(=O)[C@H](OC(=O)NS(=O)(=O)c1ccc(C)cc1)[C@@H](c1ccc(OC)c(Br)c1)O2,?,-6.1%,?
Cc1cc2c(c(=O)n1Cc1ccccc1)C1O[C@](CCCCN3C(=O)c4ccccc4C3=O)(Cc3cc(C#N)ccc31)O2,9.5%[10 µM],nt,3.5%[10 µM]
O=C(Nc1nc(-c2ccccn2)cs1)C12CC3CC(CC(O)(C3)C1)C2,?,-3.4%,-28.7%
SMILES,RORgamma inh,Luc counter,VP16 counter
COc1ccc(-c2cc(C(=O)N3CCOCC3)c3cc(C)ccc3n2)cc1,20.4%,1.4%,-6.5%
Cc1cc(N2CCCCC2)n2nc(C)c(-c3ccccc3)c2n1,-18.9%,nt,-4.5%
O=C(CC1C(=O)NCCN1Cc1ccc(F)cc1)NCCOc1cccnc1 (stereo unspecified),-6.4%,nt,-8.3%
S=C(Nc1ccc(Cl)cc1)NC1CCCCC1,3.55µM*,nt,15.8µM*
O=[N+]([O-])c1ccc(COc2ccc(-c3[nH]ncc3-c3ccc(Cl)cc3)c(O)c2)cc1,42.8%,0.8%,-9.9%
CC(CCN1CCN(CCO)CC1)c1ccccc1 (stereo unspecified),2.82µM*,nt,2.9%
CCn1c(=O)c2c3c(sc2n2c(=S)[nH]nc12)CCC3,-34.6%,-4.3%,-6.5%
CCc1nc(N2CCN(C(=S)NCCCOC)CC2)c2c3c(sc2n1)CCCC3,14.1µM*,nt,?
O=C(CCC(=O)c1ccccc1)NC1CCCN(Cc2ccccc2F)C1 (stereo unspecified),-3.0%,nt,-5.7%
Fc1ccc(COc2ccccc2C(=S)N2CCCC2)cc1,?,2.0%,2.5%
Cc1cc(NC(=O)/C=C/c2cccc(F)c2)n(-c2nc3ccccc3[nH]2)n1,1.58µM*,2.2%,2.82µM*
CN1C(=O)Cc2cc(S(=O)(=O)Nc3ccc(N4CCOCC4)cc3)ccc21,-5.3%,nt,-7.8%
Fc1ccc(C2=NNC(=NCc3ccccc3)SC2)cc1F,14.1µM*,-0.3%,-26.0%
CNC(=S)N1CCc2cc(OC)c(OC)cc2C1COc1ccc(OC)cc1 (stereo unspecified),?,-1.6%,9.8%
CC(=O)Nc1ccc(CNc2ncnc3ccc(-c4c(C)noc4C)cc23)cc1,15.4%,nt,-34.2%
COc1ccc(C(=O)CSc2nnc(-c3ccc(S(=O)(=O)N4CCOCC4)cc3)o2)cc1,3.1%,-1.5%,1.3%
CCOC(=O)C1(C)Oc2ccccc2C(C(=O)OC)=C1C(=O)OC (stereo unspecified),10.3%,3.6%[39.9 µM],0.8%
Cc1cc(OCC(=O)NCCCn2ccnc2)c2c(C)c(C)c(=O)oc2c1,-25.6%,nt,-5.4%
O=C(NNc1nc2c(F)cccc2s1)c1ccccc1,?,1.4%,?
Cc1ccc(S(=O)(=O)NC(CC(C)C)C(=O)N2CCCC2)cc1 (stereo unspecified),-23.5%,nt,-0.1%
COc1cc(NC(=O)c2ccccc2Cl)c(OC)cc1NC(=O)CN1CCCCC1,0.1%,-1.8%,-23.1%
CCn1c(=NC(=O)CSC(C)=O)sc2cc(F)ccc21,?,-4.9%,6.6%
Cc1ccc2sc(NC(=O)c3ccc(N4C(=O)CCC4=O)cc3)nc2c1C,-11.7%,-2.3%,-28.9%
COc1cccc2cc(-c3nnc(-c4ccccc4)o3)c(=O)oc12,1.26µM*,?,?
Cc1ccc(NC(=S)Nc2ccc(C(C)C)cc2)cc1S(=O)(=O)N1CCCCCC1,3.16µM*,3.3%,4.47µM*
SMILES,RORgamma inh,Luc counter,VP16 counter
CC1=NN(C(=O)c2ccc(Cn3nc(C)c([N+](=O)[O-])c3C)cc2)C(O)(C(F)(F)F)C1 (stereo unspecified),11.2µM*,-1.6%,11.2µM*
Cc1onc(-c2c(F)cccc2Cl)c1C(=O)Nc1nnc(C2CC2)s1,23.6%,-5.2%,-9.8%
CCSc1nnc(NC(=O)c2cccc(OCc3c(C)noc3C)c2)s1,-44.9%,-2.2%,5.9%
CCCn1c(N2CCN(C(=O)Nc3ccc(Cl)cc3)CC2)nc2ccccc21,15.3%,-1.4%,-8.0%
COc1ccc(C2NC(=S)NC3=C2CCCC3=C2SCCS2)cc1 (stereo unspecified),10µM*,2.0%,?
COC(=O)CC/C(=N/Nc1ccc(Cl)c(Cl)c1)C(=O)OC,23.9%,0.0%,-5.1%
C/C(=C\C(=O)c1ccc(C)cc1)Nc1ccc(N2CCOCC2)cc1,-2.5%,-2.0%,2.8%
Cc1ccc(-c2cc(-c3ccc(C)cc3O)[nH]n2)cc1,3.98µM*,nt,7.08µM*
C/C(Cn1nnc([N+](=O)[O-])n1)=N\NC(=O)c1ccc(Cl)c(Cl)c1,12.6µM*,9.1%,?
Clc1ccc2oc(SCc3cccnc3)nc2c1,38.9%,nt,-17.9%
Cc1ccc(S(=O)(=O)N2CCN(c3ccc(C(F)(F)F)cc3[N+](=O)[O-])CC2)cc1,?,-2.7%,-18.8%
CC(=O)N1CCC2(CC1)CN(c1ccccn1)C2,-6.3%,-2.8%,7.4%
O=c1c2cc(Br)ccc2nc(-c2cccc(C(F)(F)F)c2)n1O,3.55µM*,-1.3%,20µM*
COc1cc(COc2ccc3c(C)c(CC(=O)O)c(=O)oc3c2C)cc(OC)c1OC,25.2%,nt,-13.7%
CCc1ccc2[nH]c(O)c(N=Nc3nc(-c4ccccc4)cs3)c2c1,12.6µM*,1.9%,?
